# Publication PMC4552634, “A New Set of Chemical Starting Points with Plasmodium falciparum Transmission-Blocking Potential for Antimalarial Drug Discovery” (PLoS ONE, 2015)
# The campaign covered roughly 13,000 compounds. About 3,200 (25%) showed an effect of 50% or more. The list shows a part of the results.
# Tested on: P. falciparum stage V gametocytes
# Set-up: BacTiter-Glo ATP luminescence viability of purified stage V gametocytes in 384-well plates, per cent inhibition versus DMSO
# Settings: 48 h, 5 µM; inhibitor
row,SMILES,% Inhibition [%]
1,CCN1CCC(N(CCCCCCc2ccc(C(F)(F)F)cc2)C(=O)Cn2c(CCc3cccc(F)c3F)cc(=O)c3ccccc32)CC1 [TCMDC-141339],43.24
2,O=C(Nc1ccccc1)Nc1cccc(-c2ccc(-c3nc4ccc(C(F)(F)F)cc4[nH]3)cc2)c1 [TCMDC-133151],-20.54
3,O=[N+]([O-])c1ccc2c(c1)c1ccccc1n2Cc1ccccc1O [TCMDC-124344],66.38
4,c1nc2nc3c(c(Nc4ccc5c(c4)CCC5)n2n1)CCC3 [TCMDC-123573],-7.89
5,O=C(NC1CC1)c1cnc(N2CCC(OCc3ccccc3)CC2)c(Cl)c1 [TCMDC-134610],14.6
6,O=C(Nc1ccc(OC2CCN(Cc3ccsc3)CC2)c(Cl)c1)c1ccco1 [TCMDC-134271],9.288
7,Cc1[nH]c(C)c(-c2ccc(Oc3ccccc3)cc2)c(=O)c1Br [TCMDC-137410],67.24
8,Oc1cccc(C2CCCN(Cc3cccc4cc[nH]c34)C2)c1 (stereo not shown) [TCMDC-134419],-7.919
9,CN(C)c1ccc(CN2CCC(CNC(=O)c3cc(-c4ccccc4F)cs3)C2)cc1.O=C(O)C(F)(F)F (stereo not shown) [TCMDC-134453],72.61
10,Cc1[nH]c2ccccc2c(=O)c1-c1ccc(Cl)cc1 [TCMDC-137172],25.44
11,COc1cc(Nc2ccnc3ccc(C(F)(F)F)cc23)cc(OC)c1OC [TCMDC-138471],8.096
12,NC(N)=NC(=O)Nc1cc(Cl)c(Cl)c(Br)c1 [TCMDC-137463],-17.34
13,Cc1ccc(CNC(=O)c2ccc(CN3CCCN(Cc4ccsc4)CC3)cc2)cc1 [TCMDC-136451],11.88
14,CN(C)C(CNc1ncnc2cc(Cl)ccc12)Cc1ccccc1 (stereo not shown) [TCMDC-124600],-0.01557
15,COC(=O)c1ccc(CN2CCC(N(Cc3cccc(Oc4ccccc4)c3)S(=O)(=O)c3ccc(NC(C)=O)cc3)CC2)cc1 [TCMDC-139500],-7.518
16,Cc1cc(NCCC(=O)Nc2ccccc2)nc(NCCc2cccs2)n1 [TCMDC-134872],26.35
17,COc1ccc(CCN(Cc2cccs2)C(=O)c2cc3sccc3n2C)cc1OC [TCMDC-123572],18.98
18,CN1CCN(c2ccnc3ccc(NC(=O)Nc4ccc(-c5ccccc5)cc4)cc23)CC1 [TCMDC-139320],-2.633
19,Cc1cc(N[C@@H](Cc2ccccc2)C(=O)NC2CCCC2)nc(NCC2CCCCC2)n1 [TCMDC-134927],-16.19
